Source: PubChem BioAssay
Calls of active or inactive are those of the source.

What was measured:
[1] = target: Albumin (Bos taurus) (UniProt P02769); experiment: bovine serum albumin binders on microarray, profiling panel, artefact control for SMM control protein annotation, biochemical, small-molecule microarray, Alexa647 label, 635/667 nm fluorescence (AID 1118); conditions: BSA-A647 binding, fluorescence 635 nm, higher = more signal;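 further: score merges 667 nm emission intensity and signal-to-noise per printed compound spot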
Sequence of Albumin (Bos taurus) (P02769 whole entry, looked up): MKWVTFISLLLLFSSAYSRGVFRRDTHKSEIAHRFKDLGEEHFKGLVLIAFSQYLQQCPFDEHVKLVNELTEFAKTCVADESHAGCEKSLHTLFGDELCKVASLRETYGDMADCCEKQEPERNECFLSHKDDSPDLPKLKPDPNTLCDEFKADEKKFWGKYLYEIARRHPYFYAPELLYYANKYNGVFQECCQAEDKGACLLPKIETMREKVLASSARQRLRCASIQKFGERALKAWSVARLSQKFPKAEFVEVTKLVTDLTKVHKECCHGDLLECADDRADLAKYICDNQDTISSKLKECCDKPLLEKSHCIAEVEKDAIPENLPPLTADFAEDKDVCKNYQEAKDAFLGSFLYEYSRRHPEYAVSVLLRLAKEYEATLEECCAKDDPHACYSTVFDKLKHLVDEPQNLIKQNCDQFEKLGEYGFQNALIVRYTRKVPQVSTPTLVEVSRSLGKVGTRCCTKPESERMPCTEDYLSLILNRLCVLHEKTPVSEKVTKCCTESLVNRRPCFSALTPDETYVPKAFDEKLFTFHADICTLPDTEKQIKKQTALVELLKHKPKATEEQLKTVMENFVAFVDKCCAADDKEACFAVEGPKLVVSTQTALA

[2] = small-molecule microarray binders of probe aXIP, primary screen, biochemical, NeuroSMM set, 635/667 nm fluorescence (AID 1119); conditions: higher = more signal, called active from +8 up or from −8 down;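 further: probe is the protein aXip251-270 applied at 1 µg/mL to compound-printed slides; binding of probe to printed compounds measured as 667 nm fluorescence plus signal to noise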
[3] = small-molecule binders of probe aNOTCH3, primary screen, biochemical, small-molecule microarray, 635/667 nm fluorescence (AID 1120); conditions: higher = more signal;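 further: probe is a biotin-tagged antibody raised against NOTCH3 rather than NOTCH3 protein; score merges spot fluorescence near 667 nm with spot signal to noise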
[4] = small-molecule binders of probe aNOTCH2, primary screen, biochemical, small-molecule microarray, 635/667 nm fluorescence (AID 1121); conditions: higher = more signal;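 further: score merges feature fluorescence read at 667 nm with its signal to noise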
[5] = target: Carbonic anhydrase 2 (Homo sapiens) (UniProt P00918); experiment: CAII small-molecule binders, profiling panel, biochemical, small-molecule microarray, Alexa647-labelled CAII (AID 1122); conditions: CAII-A647 binding fluorescence, higher = more signal
[6] = COS7 lysate on small-molecule microarray, probe aHis, 635 nm (AID 1123); conditions: COS7 cell lysate, fluorescence, higher = more signal;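 further: z-score combines 667nm fluorescence intensity with signal-to-noise per printed compound spot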
[7] = compound binding in COS7 lysate, probe aLAP1, primary screen, cell lysate, small-molecule microarray (AID 1124); conditions: probe aLAP1, fluorescence, higher = more signal;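 further: lysate comes from COS7 cells expressing LAP1 and is applied at 0.3 µg/mL; score merges spot fluorescence near 667 nm with signal-to-noise over triplicate slides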
[8] = test system: Sam68 (KHDRBS1); experiment: Sam68 small-molecule binders, primary screen, biochemical, small-molecule microarray, 635 nm fluorescence (AID 1125); conditions: small-molecule microarray binding, higher = more signal;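 further: score merges 667 nm channel intensity with signal to noise over triplicate slides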
[9] = test system: Chordin-like protein 2 (CHRDL2); experiment: CHRDL2 small-molecule binders, primary screen, biochemical, small-molecule microarray, 635 nm fluorescence (AID 1126); conditions: small-molecule microarray binding, fluorescence 635 nm; higher = more signal;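 further: printed compound slides probed with Chrdl2 protein at 4 µg/mL for 1 h at 4 C; score merges 667 nm emission intensity with signal to noise over three replicate slides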
[10] = target: Concanavalin-A (Canavalia ensiformis) (UniProt P02866); experiment: ConA small-molecule binders, primary screen, artefact control for SMM control protein annotation, biochemical, small-molecule microarray, Alexa647 label, 635 nm (AID 1127); conditions: ConA-A647 binding fluorescence, higher = more signal;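 further: z combines 667 nm emission intensity with signal-to-noise across three replicate slides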
Sequence of Concanavalin-A (Canavalia ensiformis) (P02866 whole entry, looked up): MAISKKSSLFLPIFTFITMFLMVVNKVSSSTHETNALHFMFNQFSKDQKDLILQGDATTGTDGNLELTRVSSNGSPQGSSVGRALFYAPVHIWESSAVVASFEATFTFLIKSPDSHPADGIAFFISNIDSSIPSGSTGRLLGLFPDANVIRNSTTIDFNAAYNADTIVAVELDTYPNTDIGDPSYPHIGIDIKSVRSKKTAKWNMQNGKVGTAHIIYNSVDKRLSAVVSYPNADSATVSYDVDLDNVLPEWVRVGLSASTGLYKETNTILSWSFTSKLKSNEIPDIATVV

SMILES | composite z-score [1] | composite Z-score [2] | composite z-score [3] | composite z-score [4] | composite z-score [5] | composite z-score [6] | composite z-score [7] | composite z-score [8] | composite z-score [9] | composite z-score [10]
COc1ccc(C(=O)Nc2cccc(CN3C(=O)[C@]4(O[C@H](CCn5cc(CCO)nn5)[C@@H]([Si](C)(C)c5ccc(OC)cc5)[C@@H]4C)c4ccccc43)c2)cc1 | 0.196 | 0.165 (inactive) | 0.0066 | -0.0142 | 0.43 | 0.98 | -0.0719 | 1.1 | 0.306 | 0.692
COCCOC(=O)N1C(=O)[C@@]2(c3cc(C#CC4(O)CCCCCC4)ccc31)[C@H](c1ccccc1OCCO)N1[C@H](c3ccccc3)[C@H](c3ccccc3)OC(=O)[C@H]1[C@@H]2C(=O)N1CCc2cc(OC)c(OC)cc2C1 | 0.223 | 0.758 (inactive) | 0.0039 | -0.0817 | 0.527 | 1.89 | 0.612 | 1.29 | -0.225 | 1.13
CC(C)[Si](C#C[Si](C(C)C)(C(C)C)C(C)C)(O[C@H](C)c1cn(Cc2ccccc2)nn1)C(C)C | 0.551 | -0.539 (inactive) | 0.379 | -0.0956 | 0.48 | 0.664 | 0.177 | 1.03 | 0.289 | 0.598
CCCCC(=C=CC[C@H](O)c1cccc(OCCO)c1)C[C@H](O)c1ccccn1 | 0.424 | 0.152 (inactive) | -0.0014 | -0.153 | 0.693 | -0.0434 | -0.165 | -0.15 | 0.23 | 0.503
Cc1c(NC(=O)/C(C#N)=C/c2cccc([N+](=O)[O-])c2)c(=O)n(-c2ccccc2)n1C | 0.48 | -0.449 (inactive) | 0.0934 | 0.993 | 0.792 | 0.719 | 0.861 | 0.928 | 0.393 | 0.456
CCOC(=O)C[C@H]1[C@H](OC(=O)c2cc3ccccc3oc2=O)[C@@H](NC(=O)CC(C)C)c2cc(OCCCO)ccc2N1C(=O)c1ccccc1 | 0.793 | -0.081 (inactive) | -0.0044 | -0.14 | 0.308 | 0.614 | 0.139 | 1.21 | 0.202 | 0.298
COc1ccc([Si](C)(C)[C@@H]2[C@@H](CC(=O)N3CCC[C@H]3CO)O[C@]3(C(=O)N(Cc4cccc(I)c4)c4ccccc43)[C@H]2C)cc1 | -0.392 | 0.119 (inactive) | 0.175 | -0.0956 | 0.644 | 0.066 | 0.0817 | 1.31 | 1.45 | 0.938
[N-]=[N+]=NCc1ccccc1C[C@@]1(C(=O)NCC(O)CO)N=C(c2ccc(OCCCO)cc2)O[C@@H]1c1ccccc1 (stereo not given in full) | 0.992 | -0.191 (inactive) | -0.0077 | 0.0996 | 0.432 | 2.82 | -0.177 | 0.331 | -0.247 | -1.11
O=C1O[C@@H](c2ccccc2)[C@@H](c2ccccc2)N2[C@@H](c3ccc(OCCO)cc3)[C@]3(C(=O)Nc4ccc(C#CCCO)cc43)[C@@H](C(=O)NC[C@H](O)c3ccccc3)[C@H]12 | -0.517 | 1.23 (inactive) | 0.138 | -0.143 | 0.165 | 1.66 | 0.822 | 1.26 | 0.891 | 1.07
COCCOC(=O)N1C(=O)[C@@]2(c3ccccc31)[C@H](C(=O)N1CCc3cc(OC)c(OC)cc3C1)[C@H]1C(=O)O[C@H](c3ccccc3)[C@H](c3ccccc3)N1[C@@H]2c1ccc(O)cc1 | 0.795 | 0.27 (inactive) | -0.0072 | 0.0129 | 0.424 | 2.19 | 0.808 | 1.31 | 0.628 | 1.17
COCC(=C=CC[C@H](O)c1ccccc1OCCO)CCO | 0.003 | -0.325 (inactive) | -0.0048 | -0.0475 | 0.774 | 0.969 | 0.162 | 0.853 | -0.546 | 0.298
CCOC(=O)C[C@H]1[C@H](OC(=O)c2ccc(C(=O)c3ccccc3)cc2)[C@@H](NC(=O)c2ccccc2)c2cc(OCCCO)ccc2N1C(=O)c1ccccc1 | 0.754 | 0.607 (inactive) | 0.184 | -0.108 | 0.171 | 0.702 | -0.115 | 1.23 | 0.17 | 0.82
CCC(CC)C(O)C1C=CC2C(=O)N(c3ccccc3)C(=O)C2N1Nc1ccccc1 (stereo not given) | 0.803 | 0.62 (inactive) | 0.708 | 0.272 | 0.491 | 2.44 | 0.383 | 1.31 | 0.0429 | 1.16
O=C(CS)NCCCCCNC(=O)[C@@H]1C[C@@H]2C(=O)NCC(=O)N2[C@@H]1c1ccc(O)cc1 | -0.911 | 2 (inactive) | -0.189 | -0.213 | 0.552 | 0.559 | 0.144 | 0.692 | 0.616 | 0.53
COC(=O)C(CC#Cc1ccc2c(c1)[C@]1(C(=O)N2)[C@H](c2ccccc2OCCO)N2[C@H](c3ccccc3)[C@H](c3ccccc3)OC(=O)[C@H]2[C@@H]1C(N)=O)C(=O)OC | 0.468 | 0.389 (inactive) | 0.631 | 0.25 | 0.672 | 2.09 | 0.493 | 0.519 | 0.0031 | 0.736
COc1ccc(CCNC(=O)[C@@]2(C)c3ccccc3C(=O)N(c3ccc(C)cn3)[C@H]2c2ccc(CO)cc2)cc1 | -0.252 | -0.133 (inactive) | -0.365 | -0.0956 | 0.793 | -0.335 | 0.165 | 0.243 | -1.02 | -0.699

SMILES | composite z-score [1] | composite Z-score [2] | composite z-score [3] | composite z-score [4] | composite z-score [5] | composite z-score [6] | composite z-score [7] | composite z-score [8] | composite z-score [9] | composite z-score [10]
CCOC(=O)C[C@H]1[C@H](OC(=O)c2ccc(C(=O)c3ccccc3)cc2)[C@@H](NC(=O)Cc2ccc(OC)cc2)c2cc(OCCCO)ccc2N1C(=O)c1ccc2ccccc2n1 | 0.701 | 0.0505 (inactive) | -0.0445 | -0.0868 | 0.151 | 1.34 | 0.493 | 1.09 | -0.0473 | 0.818
CCOC(=O)C1=C[C@@H](C(C)C)N(S(=O)(=O)c2ccc(C)cc2)[C@H]1c1ccccc1F | 0.81 | 0.594 (inactive) | 0.0576 | -0.0877 | 0.62 | 1.66 | -0.144 | 1.31 | -0.333 | 1.17
COc1ccc(C#Cc2ccc3c(c2)[C@]2(C(=O)N3)[C@H](c3ccc(O)cc3)N3[C@H](c4ccccc4)[C@H](c4ccccc4)OC(=O)[C@H]3[C@@H]2C(=O)N2CCc3cc(OC)c(OC)cc3C2)cc1 | 0.719 | 1.39 (inactive) | 0.0196 | -0.12 | 0.459 | 1.33 | 0.326 | 1.31 | 0.356 | 1.12
CCOC(=O)C1=CC[C@@H](c2ccccc2)N(S(=O)(=O)c2ccc(C)cc2)[C@H]1c1ccc(CC)cc1 | 0.847 | -0.579 (inactive) | 0.0749 | -0.0371 | 0.571 | 1.52 | 0.662 | 1.1 | -0.0671 | 1.11
COC(=O)C(CC#Cc1ccc2c(c1)[C@]1(C(=O)N2)[C@H](c2ccccc2OCCO)N2[C@H](c3ccccc3)[C@H](c3ccccc3)OC(=O)[C@H]2[C@@H]1C(=O)O)C(=O)OC | 0.573 | 0.0066 (inactive) | 0.194 | -0.1 | 0.367 | 1.7 | 0.375 | 1.3 | 0.132 | 1.09
COCCOC(=O)N1C(=O)[C@@]2(c3cc(C#CCCO)ccc31)[C@H](c1ccc(OCCO)cc1)N1[C@H](c3ccccc3)[C@H](c3ccccc3)OC(=O)[C@H]1[C@@H]2C(N)=O | 0.482 | 0.606 (inactive) | -0.0117 | -0.0567 | 0.588 | 1.93 | -0.591 | 1.29 | 0.437 | 1.17
C=CCNC(=O)[C@@H]1[C@H]2C(=O)O[C@H](c3ccccc3)[C@H](c3ccccc3)N2[C@H](c2ccc(OCCO)cc2)[C@@]12C(=O)N(C(=O)OCCOC)c1ccc(C#CCC(C(=O)OC)C(=O)OC)cc12 | 0.371 | 0.0558 (inactive) | 0.199 | 0.0278 | 0.637 | 1.37 | 1.05 | 1.31 | 0.665 | 1.09
COC(=O)c1c2oc(c1C(=O)OC)C(=O)N[C@@H](C(C)C)Cn1cc(nn1)C1(CCCCC1)NC(=O)N[C@H](CO)CC2 | -0.0901 | -0.203 (inactive) | -0.122 | -0.0761 | 0.828 | 1.18 | -0.0841 | 0.194 | 0.199 | 0.689
CCCC(=O)N(CCc1c[nH]c2ccccc12)[C@@H]1CC(C(=O)NCCO)=C[C@H](Oc2c(I)cc(CO)cc2OC)[C@H]1O | 0.0754 | -0.471 (inactive) | -0.0962 | -0.085 | 0.723 | 0.532 | -0.107 | 0.195 | 0.144 | 0.314
CC(=O)n1cc(C(O)C2C=CC3C(=O)NC(=O)C3N2Nc2ccccn2)c2ccccc21 (stereo not given) | 0.281 | -0.0662 (inactive) | -0.116 | -0.176 | 0.817 | 0.688 | 0.248 | 0.0906 | 0.549 | 0.551
COCCOC(=O)N1C(=O)[C@@]2(c3cc(C#CC4=CCCCC4)ccc31)[C@H](c1ccc(OCCO)cc1)N1[C@H](c3ccccc3)[C@H](c3ccccc3)OC(=O)[C@H]1[C@@H]2C(=O)N1CCc2cc(OC)c(OC)cc2C1 | 0.134 | 0.111 (inactive) | 0.206 | -0.0677 | 0.342 | 1.01 | 0.868 | 1.31 | 0.839 | 0.922
O=C(NCCN1CCOCC1)[C@@H]1c2ccccc2C(=O)N(Cc2cc(C(F)(F)F)cc(C(F)(F)F)c2)[C@H]1c1ccc(CO)cc1 | -0.32 | -0.253 (inactive) | -0.292 | -0.101 | 0.699 | 1.61 | 0.501 | 0.687 | -1.67 | 0.412
COCCCNC(=O)[C@@]1(Cc2ccccc2)N=C(c2ccc(OCCCO)cc2)O[C@H]1c1ccccc1CN=[N+]=[N-] | 0.884 | 0.294 (inactive) | 0.217 | 0.253 | 0.752 | 2.78 | 0.982 | 1.32 | -1.1 | 1.12
COCCCNC(=O)[C@@H]1c2ccccc2C(=O)N(Cc2ccccc2OC)[C@H]1c1ccc(CO)cc1 | 0.459 | 0.414 (inactive) | -0.0932 | -0.155 | 0.711 | 1.36 | -0.355 | -0.268 | 0.447 | 0.948
C=CCC(OC(C)=O)[C@@H]1[C@@H](N(Cc2ccc(-c3cccc(C(F)(F)F)c3)o2)C(=O)Cc2ccc(OC)cc2)c2cc(OCCCO)ccc2N1C(=O)c1ccc2ccccc2c1 (stereo not given in full) | 0.268 | -0.616 (inactive) | 0.0423 | -0.131 | 0.228 | 1.14 | -0.0744 | -0.651 | -0.0916 | -0.471
CC(C)NC(=O)[C@@H]1c2ccccc2C(=O)N(C(C)C)[C@H]1c1ccc(CO)cc1 | -0.163 | -0.174 (inactive) | -0.215 | -0.179 | 0.644 | 2.97 | 0.338 | 0.637 | -1.38 | 0.185
